C2C12 statin – suppressors of simvastatin-induced myotoxicity in C2C12 myotubes; rescue of ATP level, % at 7.49 µM; AID 602340; 0.78% of 330,000 active; ATP luminescence, 48 h; scaled: DMSO 0, geranylgeraniol control 100;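 active = mean ATP rescue above about 67%, or every replicate alone reaching that limit, limit read from the data, passing the limit was not always enough; inconclusive = no clear call, values can overlap the other calls; inactive = mean under the limit and some replicate under it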;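 also: myotubes were challenged with 10 µM simvastatin during compound exposure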
AI-2 QS modul – modulates the Vibrio harveyi AI-2 quorum sensing system; Vibrio harveyi JMH597 AI-2 luminescence/OD600 ratio, 9 h; stronger effect = lower value; strain lacks LuxN and CqsS sensors; 0 = neutral-control median; activity change, % at 7.5 µM; 0.4% of 300,000 active; AID 2094; in the data active = activity change below about -75%, passing the limit was not always enough; inconclusive = no clear call, values can overlap the other calls;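 also: luminescence divided by OD600 gain over 9 h not by final OD600 alone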
HIF act – HIF pathway transcriptional activation; U2OS HRE-luciferase reporter, luminescence; normalized: DMSO 0%, desferrioxamine 100%; activation, % at 7.5 µM (by protocol); 0.32% of 300,000 active; AID 1910;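 active = mean activation of at least 10% of the iron chelator positive control signal, with at least half of replicates also reaching 10%; inconclusive = mean and replicate majority disagree about reaching 10%; inactive = mean and most replicates under 10%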
PGC1a acetyl inh – PGC1a acetylation modulation, inhibitor mode | AID 651687 | U2OS PGC1a acetylation, AlphaScreen anti-acetyl-lysine; with virally co-expressed GCN5 acetyltransferase | inhibition, % at 15.6 µM | 0.17% of 350,000 active;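 active = every replicate shows inhibition of at least 40%; inconclusive = mean inhibition at least 40% but some replicate below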
Rce1 inh – inhibitors of yeast Ras-converting enzyme; 0.27% of 290,000 active; calls only; Q03530; AID 2563; yeast membranes, quenched prenylated peptide cleavage fluorescence;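 active = fall in fluorescence gain of 50% or more versus controls, with final raw signal at or below 3038400; inconclusive = same 50% fall but final raw signal above 3038400; inactive = fall in fluorescence gain under 50%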
Target sequence (Q03530 whole entry, looked up): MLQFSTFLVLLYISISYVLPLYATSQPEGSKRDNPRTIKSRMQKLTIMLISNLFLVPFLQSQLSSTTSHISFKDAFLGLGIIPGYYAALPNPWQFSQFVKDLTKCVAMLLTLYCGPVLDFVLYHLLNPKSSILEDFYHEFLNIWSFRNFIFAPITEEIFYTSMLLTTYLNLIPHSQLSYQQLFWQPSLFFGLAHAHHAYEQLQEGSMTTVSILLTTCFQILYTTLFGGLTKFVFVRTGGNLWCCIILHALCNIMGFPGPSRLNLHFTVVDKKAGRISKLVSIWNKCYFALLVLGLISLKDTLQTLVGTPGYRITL
Each line names hits and unclear results; the compound was inactive in the other large screens. Rows were chosen to be rich in hits. Some 1.3% of all compounds tested hit in one or more screens of this group.

O=C(NN=Cc1c(O)ccc2ccccc12)c1ccncc1	none (no result: C2C12 statin, AI-2 QS modul, HIF act, Rce1 inh)
CCCCc1nnc(NC(=O)CN2C(=O)c3ccccc3C2=O)s1	AI-2 QS modul -85.7 (no result: PGC1a acetyl inh)
O=C(O)/C=C/C(=O)c1ccc2c(c1)CCc1ccccc1-2	AI-2 QS modul -89.4
CCOc1c2ccc(C(=O)NCc3ccco3)cc2nn1CCOC	Rce1 inh active
N#CC1CN(C(c2ccccc2)c2ccccc2)C1	C2C12 statin 107
C[C@@H]1CN([C@@H](C)CO)C(=O)c2cc(NC(=O)Cc3ccccc3)ccc2O[C@@H](C)CCCCO[C@H]1CN(C)Cc1ccc(C(F)(F)F)cc1	none (no result: AI-2 QS modul, HIF act, Rce1 inh)
CCCCc1ccc(S(=O)(=O)NCCc2ccncc2)cc1	C2C12 statin 126
C[C@H]1CCCCO[C@H](CN(C)S(=O)(=O)c2ccccc2)[C@@H](C)CN([C@@H](C)CO)C(=O)c2cc(N(C)C)ccc2O1	none (no result: AI-2 QS modul, HIF act, Rce1 inh)
CC(C)c1ccc2c(c1)C1(NN=C(c3ccccc3)S1)C(=O)N2 (configuration not stated)	AI-2 QS modul -90.7
Cc1scc(C(=O)N/N=C/c2ccco2)c1C	none (no result: C2C12 statin, PGC1a acetyl inh)
COc1ccc(CNC(=O)CN(CC2CCCO2)C(=O)CNS(=O)(=O)c2ccc(C)cc2)cc1 (configuration not stated)	HIF act 27
CCn1c(SCC(=O)Nc2nc(C)c(C(=O)OC)s2)nnc1C(C)C	C2C12 statin 82
Cc1nc2ccccc2c(=O)n1/N=C/c1ccc2ccccc2c1O	HIF act 10.8 (no result: C2C12 statin, PGC1a acetyl inh)
CO[C@H]1CN(C)C(=O)c2ccc(NC(=O)Nc3ccc4c(c3)OCO4)cc2OC[C@H](C)NC[C@@H]1C	none (no result: C2C12 statin, AI-2 QS modul, HIF act, Rce1 inh)
C[C@H]1C=C(C(=O)N2CCN(Cc3ccc4c(c3)OCO4)CC2)O[C@@H](OCCCCO)C1	none (no result: C2C12 statin, AI-2 QS modul, HIF act, Rce1 inh)
COc1ccc2c3c([nH]c2c1)[C@H](CO)N(C(=O)C1CCCCC1)CC31CN(Cc2nccs2)C1	none (no result: C2C12 statin, AI-2 QS modul, HIF act, Rce1 inh)
CC(=O)Nc1ccc(-c2cn3cc(C)ccc3n2)cc1	none (no result: C2C12 statin)
CC1(C(=O)Nc2cccc(C#N)c2)CCN1C(=O)Cc1ccc(-c2ccccc2)cc1 (configuration not stated)	none (no result: AI-2 QS modul, HIF act, Rce1 inh)
CCCC(=O)Nc1ccc2c(c1)C(=O)N(C)[C@@H]1CC[C@@H](CC(=O)OC)O[C@@H]1CO2	none (no result: AI-2 QS modul, HIF act, Rce1 inh)
CCS(=O)(=O)N[C@@H]1CC[C@@H](CC(=O)NC2Cc3ccccc3C2)O[C@@H]1CO	none (no result: AI-2 QS modul, HIF act, Rce1 inh)
O=C(COc1ccccc1F)NCCc1ccc2c(c1)OCCO2	C2C12 statin 125.7 (no result: AI-2 QS modul, HIF act, Rce1 inh)
Nc1cc(Cl)nc(N/N=C/c2c(O)ccc3ccccc23)n1	HIF act 13 (no result: C2C12 statin, PGC1a acetyl inh)
COc1ccc(CSc2nnc3[nH]c(=O)cc(N)n23)cc1	AI-2 QS modul -80 (no result: C2C12 statin, PGC1a acetyl inh)
Cn1c(N)c(C(=O)COC(=O)c2ccc(F)cc2Cl)c(=O)n(C)c1=O	none (no result: AI-2 QS modul, HIF act, Rce1 inh)
N/C(=N\OC(=O)Cc1cccs1)c1ccccc1	HIF act active
COc1cccc(-c2nc(C#N)c(N3CCN(C(=O)c4ccco4)CC3)o2)c1	Rce1 inh active (no result: PGC1a acetyl inh)
Cc1cc(=O)oc2c(C)c(OCC(=O)N3CCN(c4ccc(F)cc4)CC3)ccc12	none
CC(=O)Nc1ccc2c(c1)CCc1ccccc1-2	none (no result: PGC1a acetyl inh)
CCC(=O)Nc1ccc2c(c1)OC[C@@H](C)N(C(=O)NC1CCCCC1)C[C@@H](C)[C@H](OC)CN(C)C2=O	none (no result: AI-2 QS modul, HIF act, Rce1 inh)
O=C(N/N=C/c1ccccn1)c1ccc(Br)o1	none
NC(=O)c1ccc(NC(=O)CCC(=O)N2CCN(S(=O)(=O)c3ccc(Cl)cc3)CC2)cc1	none (no result: C2C12 statin)
CC1CN(c2nc3ccccn3c(=O)c2/C=C(\C#N)C(=O)N2CCOCC2)CC(C)O1 (configuration not stated)	HIF act 18 (no result: C2C12 statin)
C#CCOCCOCCOCCNc1nc(N2CCN(C(=O)CCCCCCCCCCNC(=O)Cn3cc(CCCCCN)nn3)CC2)nc(N2CCN(C(=O)CCCCCCCCCCNC(=O)[C@@H]([C@H](C)O)n3cc(C)nn3)CC2)n1	none (no result: AI-2 QS modul, HIF act, Rce1 inh)
Cc1cc(OCC(=O)N2CCC(C(=O)O)CC2)c2c(C)cc(=O)oc2c1	Rce1 inh active
CC(C)NC(=O)N1CC(=O)N2[C@H](CO)[C@H](c3ccc(C#CCN(C)C)cc3)[C@@H]2C1	none (no result: C2C12 statin, AI-2 QS modul, HIF act, Rce1 inh)
COc1cccc(C(CC(=O)NCc2ccco2)NS(=O)(=O)c2ccc(C)cc2)c1OC (configuration not stated)	C2C12 statin 99.7
Cc1cccc(S(=O)(=O)N[C@H]2CC[C@H](CCNC(=O)CCN3CCCCC3)O[C@H]2CO)c1	none (no result: AI-2 QS modul, HIF act, Rce1 inh)
CCc1ccc(OCC(=O)NNC(=S)NC(=O)C2CCCCC2)c(Br)c1	none (no result: C2C12 statin, Rce1 inh)
Cc1cc(S(=O)(=O)Nc2ccccc2C(=O)O)ccc1Cl	C2C12 statin 73.4
COc1ccc(CN(C)C[C@@H]2OCCCC[C@H](C)Oc3ccc(NC(=O)Nc4ccc(C(F)(F)F)cc4)cc3C(=O)N([C@H](C)CO)C[C@H]2C)cc1	none (no result: AI-2 QS modul, HIF act, Rce1 inh)
CN1CCN(c2nc3c(c(=O)n(C)c(=O)n3C)n2Cc2cccc3ccccc23)CC1	C2C12 statin 115.6
Cc1c(Cl)ccc2sc(NC(=O)CN3C(=O)c4ccccc4C3=O)nc12	AI-2 QS modul -94.8
N/C(=N\OC(=O)c1cccs1)c1ccc(Cl)cc1	HIF act 12.1
CCCCCCC1CC(C)(/C(C)=N/NC(N)=O)OC1=O (configuration not stated)	none
Cc1occc1C(=O)N/N=C/c1c(O)ccc2ccccc12	HIF act 91 (no result: PGC1a acetyl inh)
CCOC(=O)NC(=O)CSc1nnnn1-c1ccc(Cl)cc1	none
COc1ccc2c3c([nH]c2c1)[C@@H](CO)N(C(C)=O)CC31CN(C(=O)Nc2ccccc2F)C1	none (no result: C2C12 statin, AI-2 QS modul, HIF act, Rce1 inh)
CCOCCN1CCN(c2c(CC)c(C)nc3cc(-c4cc(OC)cc(OC)c4)nn23)CC1	C2C12 statin 98.9
C[C@H](CO)N1C[C@H](C)[C@@H](CN(C)C(=O)CC2CC2)Oc2ncc(-c3ccc(C#N)cc3)cc2C1=O	none (no result: AI-2 QS modul, HIF act, Rce1 inh)
C[C@H]1CN([C@@H](C)CO)S(=O)(=O)c2ccc(-c3cccc(C(=O)N(C)C)c3)cc2O[C@H]1CN(C)C(=O)Cc1ccccn1	none (no result: AI-2 QS modul, HIF act, Rce1 inh)
Cc1ccc(S(=O)(=O)Nc2ccc3c(c2)C(=O)N([C@H](C)CO)C[C@@H](C)[C@@H](CN(C)C(=O)Nc2ccc4c(c2)OCO4)OCCCC[C@H](C)O3)cc1	none (no result: C2C12 statin, AI-2 QS modul, HIF act, Rce1 inh)
CCCn1c(SCC(=O)Nc2nc(C)c(C(=O)OC)s2)nnc1C(C)C	none
COc1ccc2c3c([nH]c2c1)[C@H](CO)N(C(=O)Cc1ccccc1)CC31CN(C(=O)Cc2ccccc2)C1	none (no result: C2C12 statin, AI-2 QS modul, HIF act, Rce1 inh)
COc1cccc2c(=O)c(C(=O)O)c[nH]c12	Rce1 inh active
CCCNC(=O)Nc1ccc2c(c1)C(=O)N(C)C[C@H](OC)[C@@H](C)CN(CC1CCCC1)[C@H](C)CO2	none (no result: AI-2 QS modul, HIF act, Rce1 inh)
CCc1ccc2c(c1)C1(NN=C(c3ccc(C)cc3)S1)C(=O)N2 (configuration not stated)	none (no result: C2C12 statin)
COc1cc(OC)cc(C(=O)Nc2ccc(-n3cnnn3)c(C)c2)c1	none (no result: C2C12 statin, PGC1a acetyl inh)
O=C(O)c1cc(-c2ccc(N3CCOCC3)cc2)nn1-c1ccc(F)cc1F	Rce1 inh active (no result: C2C12 statin, PGC1a acetyl inh)
CNC(=O)C[C@@H]1CC[C@@H]2[C@@H](COc3ccc(NC(=O)Nc4cccc(F)c4)cc3C(=O)N2C)O1	none (no result: AI-2 QS modul, HIF act, Rce1 inh)
Oc1ccc(CCNc2c3ccccc3nc3ccccc23)cc1O	HIF act 18 (no result: PGC1a acetyl inh)

Screens as filed in PubChem.
